From PubChem BioAssay
G9a block – G9a (human) methyltransferase inhibition; Q96KQ7; Potency, µM (highest dose often 102 µM), for inactives: at the top dose activity, negative = inhibition, usual class: inhibitors; 350,000 tested, 8.8% active; AID 504332; G9a H3K9 monomethylation, AlphaScreen, 2 h; also: potency is read from the fitted curve at half-maximal effect; % is scaled to controls: 0 for no effect and ±100 for the full control effect; nearly all actives have a fitted effect of over 75% in size
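G9a (20 nM) preincubated 15 min RT with compounds, then 500 nM biotinylated H3K9 peptide and 20 uM SAM added; 2 h RT reaction. Monomethyl-H3K9 product detected by AlphaScreen with anti-H3K9me1 antibody, streptavidin donor and anti-rabbit IgG acceptor beads.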
PI5P4Ka inh – inhibitors of human PI5P4K alpha. P48426. PI5P4Kalpha enzyme, ADP-Glo luminescence, 60 min; active compounds read low. max response, %. 330,000 tested, 1.2% active; active = max response of -50% or lower; inconclusive = between -30% and -50%; inactive = -30% or higher; also: value at the top dose of about 77 µM; % is scaled to controls: 0 for no effect and ±100 for the full control effect
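Luminescence from ADP-Glo served as readout of PI5P4Kalpha activity in a qHTS format. Reaction: enzyme, substrate, compound, ATP at 5 microM final, 60 min at RT.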
JMJD2A Tudor inh – JMJD2A Tudor domain (human) inhibition | AID 504339 | AlphaScreen JMJD2A-Tudor / H3K4me3 peptide binding | 390,000 tested, 4.4% active | Potency, µM (highest dose often 114 µM), for the others: at the highest dose activity change, negative = inhibition, most hits filed as inhibitors; also: potency is read from the fitted curve at half-maximal effect; % is scaled to controls: 0 for no effect and ±100 for the full control effect; nearly all actives have a fitted effect of over 50% in size
Target sequence (O75164 whole entry, looked up, the tested form may be a part): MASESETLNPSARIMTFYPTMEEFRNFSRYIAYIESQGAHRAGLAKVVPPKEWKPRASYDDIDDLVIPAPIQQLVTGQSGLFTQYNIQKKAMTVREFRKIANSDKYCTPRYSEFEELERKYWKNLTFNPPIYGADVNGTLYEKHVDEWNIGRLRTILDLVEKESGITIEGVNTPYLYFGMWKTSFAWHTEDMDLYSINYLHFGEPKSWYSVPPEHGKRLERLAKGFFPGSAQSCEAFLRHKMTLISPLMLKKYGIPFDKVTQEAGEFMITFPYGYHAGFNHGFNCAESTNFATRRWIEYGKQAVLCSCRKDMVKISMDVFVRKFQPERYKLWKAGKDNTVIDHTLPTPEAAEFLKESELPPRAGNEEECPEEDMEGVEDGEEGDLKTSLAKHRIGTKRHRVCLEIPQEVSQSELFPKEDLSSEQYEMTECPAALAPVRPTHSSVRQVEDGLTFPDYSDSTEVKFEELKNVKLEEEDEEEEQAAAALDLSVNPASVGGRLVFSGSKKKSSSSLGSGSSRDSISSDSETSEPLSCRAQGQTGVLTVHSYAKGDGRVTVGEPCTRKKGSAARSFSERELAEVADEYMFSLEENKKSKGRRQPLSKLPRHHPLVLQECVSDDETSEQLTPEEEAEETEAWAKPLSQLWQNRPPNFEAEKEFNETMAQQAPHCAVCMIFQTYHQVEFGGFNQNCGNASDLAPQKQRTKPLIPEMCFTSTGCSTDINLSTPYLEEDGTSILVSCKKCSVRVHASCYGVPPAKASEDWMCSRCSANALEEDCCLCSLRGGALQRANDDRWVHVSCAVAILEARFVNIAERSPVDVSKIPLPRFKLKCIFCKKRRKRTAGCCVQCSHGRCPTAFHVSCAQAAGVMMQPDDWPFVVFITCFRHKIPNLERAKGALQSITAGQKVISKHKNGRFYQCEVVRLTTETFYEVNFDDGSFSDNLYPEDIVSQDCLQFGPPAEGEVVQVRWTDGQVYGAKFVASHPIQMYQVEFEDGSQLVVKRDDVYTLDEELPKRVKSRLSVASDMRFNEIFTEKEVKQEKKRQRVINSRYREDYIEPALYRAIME
PLK1 PBD block – inhibitors of human PLK1 polo-box domain binding; P53350; Potency, µM, for inactives: max response, negative = inhibition, actives largely listed as inhibitors; Plk1 PBD binding of FITC phosphopeptide, fluorescence polarization; AID 720504; 360,000 tested, 2.8% active; also: potency is read from the fitted curve at half-maximal effect; series mostly up to about 57 µM; % is scaled to controls: 0 for no effect and ±100 for the full control effect; nearly all actives have a fitted effect of over 65% in size
BAZ2B inh – inhibitors of human BAZ2B bromodomain | Q9UIF8 | AlphaScreen BAZ2B-H3K14Ac peptide displacement | Potency, µM (titrated, usually from 114 µM), for the others: at the highest dose activity change, negative = inhibition, most hits filed as inhibitors | 360,000 tested, 4.4% active; also: potency is read from the fitted curve at half-maximal effect; % is scaled to controls: 0 for no effect and ±100 for the full control effect; nearly all actives have a fitted effect of over 60% in size
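AlphaScreen displacement: compounds (up to 110uM) incubated 30 min at room temperature with a preformed 50 nM BAZ2B/50 nM biotinylated H3K14Ac peptide complex in PBS pH 7.4 with Tween-20. Donor and acceptor beads at 10 ug/mL final added, 20 min light-protected before reading.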
HP1b chromo inh – blocks HP1-beta chromodomain binding to methylated histone tails; P83916; 390,000 tested, 0.56% active; AlphaScreen HP1-beta / biotin-H3K9me3 peptide binding; AID 540317; Potency, µM (doses to about 114 µM), without a hit: at the top dose activity change, negative = inhibition, hits mostly inhibitors; also: potency is read from the fitted curve at half-maximal effect; nearly all actives have a fitted effect of over 70% in size
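HP1-beta protein (50 nM final) preincubated 30 min at room temperature with biotinylated H3(1-18)K9me3 peptide (50 nM) in PBS pH 7.4, 0.01% Tween-20, then compound added for 30 min. AlphaScreen streptavidin donor/nickel chelate acceptor beads (10 ug/mL final), 30 min dark, luminescence read.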
* hit, by the source's call; ? = inconclusive; nt = no result shown; [ ] = remark or other dose. Shown are actives, neighbours in structure and some others; about 12% of the full set was active somewhere. Unless noted, calls follow the shape of the dose curve; as a rule, active = well fitted curve in the direction sought with a large enough effect; inconclusive = small, poorly fitted or top-dose-only effect, or another doubt; inactive = no such curve, though single readings can be large; an effect the other way counts as inactive or inconclusive.

SMILES	G9a block	PI5P4Ka inh	JMJD2A Tudor inh	PLK1 PBD block	BAZ2B inh	HP1b chromo inh
COc1ccc(CNc2ncnc3nc[nH]c23)cc1	nt	nt	-11%	nt	nt	56%
COc1ccccc1OC(C)C(=O)Nc1cccc(-c2nc3ccccc3s2)c1 (configuration not stated)	8.9µM*	nt	0%	nt	2%	18%
CCOC(=O)c1ccc(-n2c(CN3CCC(O)CC3)nc3ccc([N+](=O)[O-])cc3c2=O)cc1	13µM*	-4	-19%	?	?	9%
COC(=O)c1nc(NC2=NCCCCC2)n[nH]1	?	0	79µM*	?	1%	-15%
Cc1ccc(C2C=C(c3ccc(Cl)cc3)Nc3nc(NC(=O)c4ccco4)nn32)cc1 (configuration not stated)	32µM*	nt	79µM*	nt	50µM*	34%
NC(=S)Cc1nc2n(n1)Cc1ccccc1-2	4µM*	nt	25µM*	?	-23%	-14%
O=C(Nc1ccc(Cl)c(Cl)c1)N(Cc1c[nH]c2ccccc12)C1CCCCC1	4%[59 µM]	nt	-30%	nt	nt	0%
CCN(CC)CCCNC(=O)Cc1csc2nc(-c3ccc(Cl)cc3)cn12	3%[59 µM]	nt	-29%	nt	?	8%[57 µM]
O=C(O)c1cc(-c2ccc(N3CCOCC3)cc2)nn1-c1ccccc1Cl	56µM*	-17	?	-24%	nt	31%
CSCCC(NC(=O)c1ccc(Cl)cc1)C(=O)OCC(=O)NCc1ccco1 (configuration not stated)	?	2	-7%	-1%	-29%	16%
CCOc1ccc(CC(=O)NC2CC(=O)N(c3ccc4c(c3)OCCO4)C2)cc1 (configuration not stated)	22%[59 µM]	nt	-9%	nt	0%	18%
CCCN(c1ccccc1CC)S(=O)(=O)c1ccc2c(c1)CC(C)N2C(=O)C1CC1 (configuration not stated)	-32%[59 µM]	nt	-7%	nt	-12%	50%
Cc1ccccc1S(=O)(=O)N1[C@@H](c2ccc(Br)cc2)C(C(=O)O)=CC[C@H]1c1ccc(Cl)cc1	nt	-3	-23%	21µM*	nt	48%
COc1ccc(NC(=S)c2ccncc2)cc1	-19%	6	-5%	-6%	-9%	29%
O=C(c1ccccc1)N1N=C(c2ccco2)CC1c1cccs1 (configuration not stated)	nt	?	35µM*	21µM*	?	?
COc1ccc2nc(C)cc(Nc3ccc(N4CCN(C)CC4)cc3)c2c1	45µM*	1	-36%	-3%	?	14%
CCOC(=O)c1ccc(OS(=O)(=O)c2ccccc2)c(OC)c1	5%[59 µM]	-3	89µM*	27µM*	65%	69%
O=C1COc2ccc(C(=O)CSc3ccccc3C(=O)O)cc2N1	nt	-24	-9%	-3%	0%	40%
Cc1cc(C)c(NC(=O)Cn2c(=O)n(Cc3ccco3)c(=O)c3ccc(C(=O)NC4CCCC4)cc32)c(C)c1	36%[59 µM]	nt	-4%	nt	nt	66%
Cn1c(=O)c2c(-c3ccc(Cl)cc3)n(Cc3ccc(Cl)cc3)cc2n(C)c1=O	-37%[59 µM]	nt	-13%	nt	-32%	6%
CC(C)=NNc1ncnc2nc[nH]c12	nt	-11	25µM*	0%	nt	34%
O=C(Nc1ccccc1)N1CC2(CCN(C(=O)c3cccc(F)c3)CC2)C1	8%[12.7 µM]	nt	nt	nt	nt	nt
NS(=O)(=O)c1ccc(CNC(=O)c2cc(-c3ccccn3)nc3ccc(Cl)cc23)cc1	?	-25	-21%	-20%	1%	-10%
CCOC(=O)c1cc(-c2ccccc2)sc1NC(=O)COC	11%[0.501 µM]	2	4%	-18%	-24%	4%
Cc1cccc(NC(=O)c2ccccn2)c1C	?	nt	7.9µM*	-7%	-4%	8%
C#CCOCCOCCOCCNc1nc(N2CCN(C(=O)[C@H](CCCCN)n3cc(CN)nn3)CC2)nc(N2CCN(C(=O)[C@H](CCCCN)n3cc(CN)nn3)CC2)n1	nt	1	79µM*	-12%	nt	29%
CN(C)CCCN(C(=O)c1ccc(S(=O)(=O)N2CCc3ccccc3C2)cc1)c1nc2c(F)cc(F)cc2s1	35µM*	-2	?	-4%	?	-5%
